{"source": "the supplement of paper PMC11026393", "system": "H1299", "experiment": "difference in mean normalized H2B-mRuby nuclear fluorescence intensity relative to DMSO control (normalized intensity difference (DMSO = 0)); higher = stronger increase in transgene reporter fluorescence", "settings": "24 h", "experimental": "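Cancer cell lines stably expressing H2B-mRuby2 from a lentiviral PGK promoter were treated with each drug for 24 h and imaged on a Leica DMI8 (ex 541-551 / em 565-605 nm). Nuclei were segmented in CellProfiler. The value is the difference in mean per-nucleus normalized H2B-mRuby intensity versus DMSO-treated cells (about 3 repeats x 4 fields). Doxorubicin is itself fluorescent. Dasatinib is in nM.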", "data": [{"smiles": "O=C(NOC[C@H](O)CO)c1ccc(F)c(F)c1Nc1ccc(I)cc1F", "note": "(concentration unit: uM)", "values": [{"measurement": "difference", "setting": "concentration: 0.05", "result": -0.0791}, {"measurement": "difference", "setting": "concentration: 0.1", "result": -0.114}, {"measurement": "difference", "setting": "concentration: 0.25", "result": -0.172}, {"measurement": "difference", "setting": "concentration: 1", "result": -0.174}, {"measurement": "difference", "setting": "concentration: 5", "result": -0.199}]}, {"smiles": "O=C(/C=C/c1cccc(S(=O)(=O)Nc2ccccc2)c1)NO", "note": "(concentration unit: uM)", "values": [{"measurement": "difference", "setting": "concentration: 0.25", "result": 0.186}, {"measurement": "difference", "setting": "concentration: 0.5", "result": 0.231}, {"measurement": "difference", "setting": "concentration: 1", "result": 0.491}, {"measurement": "difference", "setting": "concentration: 2.5", "result": 0.854}, {"measurement": "difference", "setting": "concentration: 5", "result": 1.19}]}, {"smiles": "COc1cc([C@@H]2c3cc4c(cc3[C@@H](O[C@@H]3O[C@@H]5CO[C@@H](C)O[C@H]5[C@H](O)[C@H]3O)[C@H]3COC(=O)[C@H]23)OCO4)cc(OC)c1O", "note": "(concentration unit: uM)", "values": [{"measurement": "difference", "setting": "concentration: 0.5", "result": 0.147}, {"measurement": "difference", "setting": "concentration: 1", "result": 0.0921}, {"measurement": "difference", "setting": "concentration: 2.5", "result": 0.108}, {"measurement": "difference", "setting": "concentration: 5", "result": 0.206}, {"measurement": "difference", "setting": "concentration: 10", "result": 0.153}, {"measurement": "difference", "setting": "concentration: 20", "result": 0.189}]}, {"smiles": "O=C(c1cc(Cc2n[nH]c(=O)c3ccccc23)ccc1F)N1CCN(C(=O)C2CC2)CC1", "note": "(concentration unit: uM)", "values": [{"measurement": "difference", "setting": "concentration: 1", "result": -0.0151}, {"measurement": "difference", "setting": "concentration: 2.5", "result": -0.0147}, {"measurement": "difference", "setting": "concentration: 5", "result": 0.0174}, {"measurement": "difference", "setting": "concentration: 10", "result": 0.0357}, {"measurement": "difference", "setting": "concentration: 25", "result": 0.0633}]}, {"smiles": "O=c1[nH]cc(F)c(=O)[nH]1", "note": "(concentration unit: uM)", "values": [{"measurement": "difference", "setting": "concentration: 1", "result": -0.0723}, {"measurement": "difference", "setting": "concentration: 2.5", "result": -0.0395}, {"measurement": "difference", "setting": "concentration: 5", "result": -0.107}, {"measurement": "difference", "setting": "concentration: 10", "result": -0.0707}, {"measurement": "difference", "setting": "concentration: 25", "result": -0.0709}]}, {"smiles": "CO[C@H]1C[C@@H]2CC[C@@H](C)[C@@](O)(O2)C(=O)C(=O)N2CCCC[C@H]2C(=O)O[C@H]([C@H](C)C[C@@H]2CC[C@@H](O)[C@H](OC)C2)CC(=O)[C@H](C)/C=C(\\C)[C@@H](O)[C@@H](OC)C(=O)[C@H](C)C[C@H](C)/C=C/C=C/C=C/1C", "note": "(concentration unit: nM)", "values": [{"measurement": "difference", "setting": "concentration: 2.5", "result": -0.0109}, {"measurement": "difference", "setting": "concentration: 10", "result": 0.177}, {"measurement": "difference", "setting": "concentration: 25", "result": 0.0761}, {"measurement": "difference", "setting": "concentration: 50", "result": 0.0674}, {"measurement": "difference", "setting": "concentration: 250", "result": 0.0406}]}, {"smiles": "COc1cc(Nc2ncc3c(n2)-c2ccc(Cl)cc2C(c2c(F)cccc2OC)=NC3)ccc1C(=O)O", "note": "(concentration unit: nM)", "values": [{"measurement": "difference", "setting": "concentration: 10", "result": -0.0235}, {"measurement": "difference", "setting": "concentration: 50", "result": -0.0295}, {"measurement": "difference", "setting": "concentration: 250", "result": 0.00737}, {"measurement": "difference", "setting": "concentration: 500", "result": 0.159}, {"measurement": "difference", "setting": "concentration: 1000", "result": 0.136}]}, {"smiles": "Cn1c(=O)n(-c2ccc(C(C)(C)C#N)cc2)c2c3cc(-c4cnc5ccccc5c4)ccc3ncc21", "note": "(concentration unit: nM)", "values": [{"measurement": "difference", "setting": "concentration: 10", "result": 0.158}, {"measurement": "difference", "setting": "concentration: 50", "result": 0.191}, {"measurement": "difference", "setting": "concentration: 100", "result": 0.157}, {"measurement": "difference", "setting": "concentration: 250", "result": 0.0684}, {"measurement": "difference", "setting": "concentration: 500", "result": 0.0286}]}]}
